About 83,000 compounds went through this panel and 20% of them were active in at least one assay; those are over-represented in the sample as a whole.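 Compound tested at a single concentration for 48 hours in 96-well plates; a percent growth value below 10 was scored as active.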 Values without a mark were called inactive. Activity calls are given as the source filed them.
Assays:
Assay in all cases: NCI-60 one-dose screen, 48 h (100 = growth as untreated, 0 = no growth, -100 = all killed)
NCI-H23 lung = conditions: 10 µM unless noted
NCI-H226 lung = conditions: 10 µM unless noted
NCI-H322M lung = conditions: 10 µM unless noted
HOP-62 NSCLC = conditions: 10 µM unless noted
NCI-H460 lung = conditions: 10 µM unless noted
NCI-H522 lung = conditions: 10 µM
786-0 renal = conditions: 10 µM unless noted
COLO 205 colon = conditions: 10 µM unless noted
K-562 leukemia = conditions: 10 µM unless noted
MALME-3M melanoma = conditions: 10 µM unless noted
MDA-MB-231 breast = conditions: 10 µM unless noted
SF-268 CNS = conditions: 10 µM unless noted
SF-295 CNS = conditions: 10 µM unless noted
SF-539 CNS = conditions: 10 µM unless noted
UACC-257 melanoma = conditions: 10 µM unless noted
M14 melanoma = conditions: 10 µM unless noted
HOP-92 NSCLC = conditions: 10 µM unless noted
A549/ATCC NSCLC = conditions: 10 µM unless noted
DU-145 prostate = conditions: 10 µM unless noted
RXF 393 renal = conditions: 10 µM unless noted

Compound | growth (NCI-H23 lung) | growth (NCI-H226 lung) | growth (NCI-H322M lung) | growth (HOP-62 NSCLC) | growth (NCI-H460 lung) | growth (NCI-H522 lung) | growth (786-0 renal) | growth (COLO 205 colon) | growth (K-562 leukemia) | growth (MALME-3M melanoma) | growth (MDA-MB-231 breast) | growth (SF-268 CNS) | growth (SF-295 CNS) | growth (SF-539 CNS) | growth (UACC-257 melanoma) | growth (M14 melanoma) | growth (HOP-92 NSCLC) | growth (A549/ATCC NSCLC) | growth (DU-145 prostate) | growth (RXF 393 renal)
COc1ccc(Cl)cc1Nc1nc(C(F)(F)F)ccc1C(=O)N/N=C/c1c(Cl)cccc1Cl | 74.1% | 59.6% | 44.7% | 58.5% | 41.6% | 39.2% | 43.7% | 35.9% | 33.8% | 69.3% | 46.3% | 65% | 13.8% | 20.6% | 60.9% | 71.3% | – | – | – | –
CCCCCCCCCCCCC1CCCC(C)C1 (centres undefined) | 105% | 99.8% | 95% | 90.5% | 101% | – | 92.3% | 98.1% | – | 93.3% | 105% | 110% | 90.1% | 118% | – | 106% | 69.1% | 93.1% | 109% | 109%
CC(C)N(Cc1ccccc1)c1c(Cl)ssc1=O | 106% | 101% | 109% | 113% | 109% | – | 102% | 106% | 108% | 104% | 89.3% | 118% | 108% | 96% | 94.3% | 91% | – | 88.8% | 94.9% | 74.8%
CCN(CC)CCCCCCCNc1c2ccc(Cl)cc2nc2ccc(OC)cc12 | -24.3% (active) | -18.2% (active) | -35% (active) | -49.2% (active) | -67.6% (active) | – | -57.5% (active) | -92.5% (active) | -21.5% (active) | -20.6% (active) | -30% (active) | -59.1% (active) | -51.6% (active) | -71.2% (active) | -84.3% (active) | -48.8% (active) | – | -37.9% (active) | -28.6% (active) | -70.8% (active)
COc1ccc(CNC(=O)c2c(C)n([O-])c3ccc(OC)cc3[n+]2=O)cc1 | 98.2% | 110% | 89.7% | 105% | 118% | -2.57% (active) | 96% | 108% | 90.8% | 98.6% | 111% | 103% | 239% | 118% | 109% | 107% | – | – | – | –
Cc1ccc(-c2c3c(N)c4c(nc3nc3c2c(C)nn3-c2ccccc2)CCC4)cc1 | 66.8% | 92.6% | 89.1% | 95.7% | 5% (active) | – | 28% | -74.4% (active) | – | 91.5% | 37.4% | 108% | 98.5% | 72.7% | – | 88% | 77.9% | 32.9% | 106% | –
COc1ccc(CC(=O)Nc2nn3c(-c4cc(C(F)(F)F)cc(C(F)(F)F)c4)nnc3s2)cc1 | 35.2% | 62.8% | 90.6% | 98.9% | 56.6% | – | – | 104% | 62.4% | 80.9% | 88% | 85.8% | 66.1% | 65.7% | 58.2% | 97% | 15.4% | 78.1% | 86% | –
COc1ccc(/C=C/C(=O)c2cccc(NS(C)(=O)=O)c2)cc1 | 69.6% | 85.7% | 92.2% | 90.2% | 96.4% | 66.5% | 75.7% | 102% | – | 112% | 80.5% | 82% | 92.1% | 94.7% | – | 97.3% | – | – | 42.6% | –
O=C(Nc1nc2ccc(OC(F)(F)F)cc2s1)c1ccc(F)cc1 | -34.7% (active) | 20.6% | 30% | 26.1% | -13.1% (active) | – | 16.2% | -17.4% (active) | 9.01% (active) | 10.9% | 27.1% | 8.27% (active) | 4% (active) | 21.5% | 22.3% | 37.3% | -14% (active) | 14.5% | – | 48.5%
O=C(O)CCC(=O)OC[C@@H](NC(=O)C(Cl)Cl)[C@H](O)c1ccc([N+](=O)[O-])cc1 | 98.4% | 89.3% | 99.5% | 98.5% | 111% | 91.7% | 93.7% | 99.4% | 98.6% | 96% | 103% | 109% | 101% | 100% | 104% | 98% | – | – | 110% | 104%
O=C(Nc1ccc(Cl)cc1)Nc1nc2ccc(OC(F)(F)F)cc2o1 | 68.6% | 107% | 113% | 114% | 81.8% | – | 105% | 118% | 60.7% | 128% | 109% | 123% | 70.1% | 104% | 114% | – | 71.9% | 75.1% | – | 78.9%
CCOC(=O)N1CCC(N=C2CSc3nnc(-c4cc(C(F)(F)F)cc(C(F)(F)F)c4)n3N2)CC1 | 15.3% | 29.4% | 67.4% | -4.27% (active) | 18.2% | – | – | -9.91% (active) | 28.3% | 68.4% | 34.4% | 50.2% | 33.4% | 18.3% | 48.6% | 27.5% | 19.9% | 21.5% | 64.6% | –
COc1cnc2c(c1)C(=O)c1c-2n(CCCN2CCC(O)CC2)c(=O)c2cc(F)ccc12 | -19.9% (active) | -83.7% (active) | -3.95% (active) | -20.8% (active) | -44.5% (active) | – | -45.9% (active) | -10.9% (active) | -0.117% (active) | -61.9% (active) | 19.9% | 9.51% (active) | -20.7% (active) | -17.1% (active) | -16.3% (active) | -22.4% (active) | – | -77.5% (active) | -8.46% (active) | -43.1% (active)
CCCCc1n(Cc2ccc3ccccc3c2)cc[n+]1Cc1ccc2ccccc2c1 | -23.8% (active) | -0.475% (active) | 23.3% | -2.71% (active) | -13.1% (active) | – | -18.4% (active) | -77.1% (active) | -17.9% (active) | -52.8% (active) | -92.9% (active) | -12.6% (active) | -14.1% (active) | -4.06% (active) | -33.8% (active) | -75.2% (active) | – | 29.8% | 13.6% | -42.7% (active)
CCCCCCCCN(CCO)CCCCCCCC | 103% | 92.8% | 96.1% | 103% | 106% | – | 101% | 107% | 104% | – | 117% | 107% | – | 94.4% | 94.3% | 101% | 97% | 99.7% | 112% | 93.2%
c1cc[n+](Cc2ccnc3ccccc23)cc1 | 123% | 93.9% | 111% | 94.1% | 106% | – | 107% | 104% | 71.3% | 114% | 98.9% | 106% | 95.9% | 89.3% | – | 101% | – | 107% | 117% | 90.3%
COc1cc(C(=O)/C=C/c2cccc(Nc3ccnc4cc(Cl)ccc34)c2)cc(OC)c1OC | 11.1% | -18.7% (active) | 8.86% (active) | – | 4% (active) | – | -74.1% (active) | -36.1% (active) | -6.81% (active) | 9.8% (active) | -5.45% (active) | -16.6% (active) | 3.06% (active) | -46.1% (active) | 30.6% | -11.6% (active) | 16.3% | -38.7% (active) | -0.714% (active) | -71.9% (active)
COc1ccc(C2=NN(C(C)=O)C(c3c(C)nn(-c4ccccc4)c3N3CCOCC3)C2)cc1 (centres undefined) | 100% | 92.1% | 101% | – | 98.7% | – | 93% | 90.9% | 99% | 106% | 98.1% | 95% | 93.9% | 93.7% | 86.3% | 94.8% | 86.9% | 85.5% | 107% | 98.7%

— PubChem BioAssay (NCI)
